The values that follow come from PubChem BioAssay (EPA / NIEHS).

Experiment [1] in a line: BSK_LPS_PGE2: BioMAP Diversity Plus: LPS Assay for Prostaglandin E2 (PGE2) Biomarker Activity (AID 2283082).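 For AC50: secreted prostaglandin E2 measured by ELISA in LPS-stimulated co-culture.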 Particulars: primary human HUVEC with PBMC; actives raise or lower the signal. The essentials:
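PGE2 release measured by ELISA in an LPS-activated co-culture of human umbilical vein endothelial cells and peripheral blood mononuclear cells, read at 24 h post-dosing. DMSO served as baseline for bidirectional curve fitting.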

Read-out in experiment [2]: Macrophage colony-stimulating factor (MCSF), CSF1 (gene 1435)
Briefly: BSK_LPS_MCSF: BioMAP Diversity Plus: LPS Assay for Macrophage colony-stimulating factor (MCSF) Biomarker Activity (AID 2283083). As to conditions: primary human HUVEC with PBMC; actives raise or lower the signal. The essentials:
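Human umbilical vein endothelial cells co-cultured with peripheral blood mononuclear cells were exposed to compound for 24 h. M-CSF levels were measured by ELISA, and bidirectional curve fitting used DMSO as the negative control and baseline.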

Read-out in experiment [3]: Tissue Factor, F3 (gene 2152)
Briefly: BSK_LPS_TissueFactor: BioMAP Diversity Plus: LPS Assay for Tissue Factor Biomarker Activity (AID 2283084). Particulars: primary human HUVEC with PBMC; actives raise or lower the signal. The method in brief: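 Human umbilical vein endothelial cells co-cultured with peripheral blood mononuclear cells were dosed and stimulated with LPS. Cell-surface CD142 was quantified by ELISA at 24 h. Activity was fitted bidirectionally against DMSO baseline.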

Read-out in experiment [4]: Tumor necrosis factor (Homo sapiens) (UniProt P01375)
As to the kind of experiment: BSK_LPS_TNFa: BioMAP Diversity Plus: LPS Assay for Tumour Necrosis Factor alpha (TNFa) Biomarker Activity (AID 2283085).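 For AC50: TNFa protein level quantified by ELISA in the co-culture.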 As to conditions: primary human HUVEC with PBMC; actives raise or lower the signal. The essentials: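 TNFa was quantified by ELISA in LPS-activated co-cultures of human endothelial cells and PBMC, 24 h post-dosing. Both increases and decreases versus DMSO were fitted.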

Read-out in experiment [5]: Vascular cell adhesion molecule 1 (VCAM1), VCAM1 (gene 7412)
Briefly: BSK_LPS_VCAM1: BioMAP Diversity Plus: LPS Assay for Vascular cell adhesion molecule 1 (VCAM1) Biomarker Activity (AID 2283086). Particulars: primary human HUVEC with PBMC; actives raise or lower the signal. The method in brief: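 VCAM-1 quantified by ELISA in an LPS-activated co-culture of human endothelial cells and peripheral blood mononuclear cells, read 24 h post-treatment. Fitted in both directions versus DMSO; parallel SRB staining flags overt cytotoxicity.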

Read-out in experiment [6]: CD38, CD38 (gene 952)
Briefly: BSK_SAg_CD38: BioMAP Diversity Plus: SAg Assay for CD38 Biomarker Activity (AID 2283087). Particulars: primary human HUVEC with PBMC; actives raise or lower the signal. The method in brief: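 CD38 quantified by ELISA (fluorescence) in a superantigen-activated endothelial cell–PBMC co-culture at 24 h post-dose. Activity fitted in both directions relative to DMSO; parallel SRB and Alamar Blue cytotoxicity read-outs.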

Read-out in experiment [7]: CD40, CD40 (gene 958)
Briefly: BSK_SAg_CD40: BioMAP Diversity Plus: SAg Assay for CD40 Biomarker Activity (AID 2283088). Particulars: primary human HUVEC with PBMC; actives raise or lower the signal. The method in brief: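 Human umbilical vein endothelial cells co-cultured with PBMC; CD40 levels measured by ELISA with fluorescence read-out 24 h after chemical dosing. Gain or loss of signal fitted bidirectionally against DMSO baseline.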

Read-out in experiment [8]: CD69, CD69 (gene 969)
As to the kind of experiment: BSK_SAg_CD69: BioMAP Diversity Plus: SAg Assay for CD69 Biomarker Activity (AID 2283089).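 For AC50: cell surface CD69 protein quantified by ELISA with fluorescence detection.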 As to conditions: primary human HUVEC with PBMC; actives raise or lower the signal. The method in brief: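 ELISA, fluorescence read-out: CD69 on human umbilical vein endothelial cell + PBMC co-culture, 24 h post-dosing. Gain or loss of signal fitted bidirectionally against DMSO baseline.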

Read-out in experiment [9]: Monocyte Chemoattractant Protein-1 (MCP1), CCL2 (gene 6347)
Briefly: BSK_SAg_MCP1: BioMAP Diversity Plus: SAg Assay for Monocyte Chemoattractant Protein-1 (MCP1) Biomarker Activity (AID 2283090). As to conditions: primary human HUVEC with PBMC; actives raise or lower the signal. The method in brief:
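Values derive from bidirectional fitting of ELISA-measured MCP1 against DMSO controls. Readings were taken 24 h after dosing human vascular endothelial cells co-cultured with peripheral blood mononuclear cells under superantigen stimulation.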

Read-out in experiment [10]: E-selectin (Homo sapiens) (UniProt P16581)
Briefly: BSK_SAg_Eselectin: BioMAP Diversity Plus: SAg Assay for Eselectin Biomarker Activity (AID 2283091). As to conditions: primary human HUVEC with PBMC; actives raise or lower the signal. The essentials: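 HUVEC co-cultured with PBMC, compound dosed then read at 24 h; E-selectin measured by ELISA. Activity fitted bidirectionally against DMSO as negative control and baseline.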

Read-out in experiment [11]: Monokine induced gamma interferon (MIG), CXCL9 (gene 4283)
As to the kind of experiment: BSK_SAg_MIG: BioMAP Diversity Plus: SAg Assay for Monokine induced gamma interferon (MIG) Biomarker Activity (AID 2283092). As to conditions: primary human HUVEC with PBMC; actives raise or lower the signal. The method in brief: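 ELISA readout of MIG/CXCL9; primary human umbilical vein endothelial cells co-cultured with peripheral blood mononuclear cells; 24 h post-dose; gain/loss fit vs DMSO baseline.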

Experiment [12] can be described thus: BSK_SAg_PBMCCytotoxicity: PBMC Cytotoxicity Assessment in the BioMAP Diversity Plus: SAg Assay (AID 2283093).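 For AC50: PBMC superantigen activated with SEB plus TSST-1 one hour after compound addition.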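 Note: PBMC viability measured as Alamar Blue reduction fluorescence at 546/580 nm; fitted both ways against DMSO so a hit may be loss or gain of signal.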 Particulars: primary human HUVEC with PBMC. The method in brief: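 Alamar Blue reduction (6 h, 546/580 nm) reports PBMC cytotoxicity after 90 h superantigen activation (SEB, TSST-1; 20 ng/mL final each) with 1 h compound pre-treatment. Gain or loss of signal fitted versus DMSO.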

Read-out in experiment [13]: Interleukin-8 (IL8), CXCL8 (gene 3576)
As to the kind of experiment: BSK_SAg_IL8: BioMAP Diversity Plus: SAg Assay for Interleukin-8 (IL8) Biomarker Activity (AID 2283094). As to conditions: primary human HUVEC with PBMC; actives raise or lower the signal. The method in brief:
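ELISA readout of IL-8 from a superantigen-activated endothelial/PBMC primary human co-culture, taken 24 h post-dosing and fitted in both directions against DMSO; parallel SRB total-protein staining flags overt cytotoxicity.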

Experiment [14] can be described thus: BSK_SAg_Proliferation: Cell Proliferation Assessment in the BioMAP Diversity Plus: SAg Assay (AID 2283095).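 Note: relative cell number as total protein by SRB absorbance in sub-confluent culture.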 As to conditions: primary human HUVEC with PBMC. The method in brief:
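Relative cell number in the endothelial cell/PBMC co-culture was quantified at 96 h by SRB staining (0.1% SRB, 10% TCA fixation, read at 560 nm). Curves were fitted in both directions relative to DMSO baseline.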

A short description of experiment [15]: BSK_SAg_SRB: Viability Assessment in the BioMAP Diversity Plus: SAg Assay (AID 2283096).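 Note: cells read one day after compound addition; hits may be either gain or loss of signal compared with DMSO.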 Particulars: primary human HUVEC with PBMC. The method in brief: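 This overt-cytotoxicity endpoint quantifies protein in human endothelial/PBMC co-cultures at 24 h using SRB absorbance (560 nm) after trichloroacetic acid fixation. Values reflect signal change from the DMSO negative control, fitted bidirectionally.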

Molecules are shown by their SMILES. “And” between values parts separate entries of the source, which are not always exact repeats. Equal values may be shown once. The source holds several records for some structures; these can differ, active in one and inactive in another. The source made the active and inactive calls. Rule for the calls: active = hit-call score of the fitted dose curve at least 0.9, where 1 is the maximum; inactive = score below 0.9.

Chain of E-selectin (Homo sapiens) (P16581 whole entry, looked up): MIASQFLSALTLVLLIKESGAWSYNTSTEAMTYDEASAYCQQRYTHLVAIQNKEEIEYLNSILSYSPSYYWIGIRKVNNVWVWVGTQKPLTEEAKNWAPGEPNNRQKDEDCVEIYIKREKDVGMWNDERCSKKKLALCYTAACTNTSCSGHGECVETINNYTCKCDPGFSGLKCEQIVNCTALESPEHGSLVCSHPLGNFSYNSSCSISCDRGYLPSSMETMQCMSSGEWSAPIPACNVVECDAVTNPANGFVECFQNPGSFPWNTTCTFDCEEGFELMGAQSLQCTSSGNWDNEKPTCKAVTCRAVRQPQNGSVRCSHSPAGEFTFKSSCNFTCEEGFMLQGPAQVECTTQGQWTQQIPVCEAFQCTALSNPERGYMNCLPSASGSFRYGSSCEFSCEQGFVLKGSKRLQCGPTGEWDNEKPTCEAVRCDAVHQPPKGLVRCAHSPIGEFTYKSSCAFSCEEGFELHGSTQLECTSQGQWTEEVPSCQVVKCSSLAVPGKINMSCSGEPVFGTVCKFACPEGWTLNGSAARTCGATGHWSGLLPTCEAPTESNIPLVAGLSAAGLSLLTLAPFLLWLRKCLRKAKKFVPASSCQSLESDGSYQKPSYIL
Chain of Tumor necrosis factor (Homo sapiens) (P01375 whole entry, looked up): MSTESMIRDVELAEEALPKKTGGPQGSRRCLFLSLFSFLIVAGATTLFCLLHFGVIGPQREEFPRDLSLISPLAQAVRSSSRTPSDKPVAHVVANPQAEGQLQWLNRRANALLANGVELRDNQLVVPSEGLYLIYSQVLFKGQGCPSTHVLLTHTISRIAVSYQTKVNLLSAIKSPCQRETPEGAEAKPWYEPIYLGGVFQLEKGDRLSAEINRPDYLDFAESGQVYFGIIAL

For orientation: AC50 means the concentration giving half of the maximal activity seen. As to `CC(C)c1cccc(C(C)C)c1N1C(=O)c2ccc(O)cc2C1=O`, the result in experiment [1], in experiment [3], in experiment [4], in [12] and in [13] was inactive. Besides, the concentration at half-maximal activity (AC50) was 9.36 µM (active) in [2]; 10.1 µM (active) in [5]; 13.6 µM (active) in experiment [6]; 18.9 µM (active) in experiment [7]; 19.1 µM (active) in [8]; 37.1 µM (active) in [9]. Also, the AC50 in experiment [10] is 30.9 µM (active); in [11] it was 32 µM (active); in [14], 20 µM (active); in [15] it was 19.3 µM (active).

Turning to `CC/C(=C\C(=N/O)C(N)=O)C(C)[N+](=O)[O-]` (stereo unspecified), the outcome in [1], in [2], in experiment [3], in experiment [4], in experiment [5] and in [6] was inactive. Also, the outcome in experiment [7], in experiment [8], in [9], in experiment [10], in experiment [11] and in experiment [12] was inactive. For the same molecule, the result in [13] and in experiment [15] was inactive. Moreover, the AC50 in experiment [14] is 20 µM (active).

Consider `COc1ccc2sc(C(=O)Nc3nnn[nH]3)c(OC(C)C)c2c1`, for which the AC50 is 34.1 µM (active) in experiment [1]; 14.1 µM (active) in [2]; 33.2 µM (active) in [3]; 28.9 µM (active) in experiment [4]; 8.99 µM (active) in experiment [5]; 16.2 µM (active) in experiment [6]. The AC50 was 9.27 µM (active) in experiment [7]; 19.9 µM (active) in [8]; 15.4 µM (active) in [9]; 30 µM (active) in [10]; 27.8 µM (active) in [11]; 10 µM (active) in experiment [12]. The AC50 in experiment [13] is 16.6 µM (active); in [14], 11.9 µM (active); in experiment [15], 14.2 µM (active).

On to `O=C(O)CC(O)C(=O)O` (stereo unspecified), for which the result in experiment [1], in experiment [2], in experiment [3], in experiment [4], in experiment [5] and in experiment [6] was inactive. Also, the result in experiment [7], in experiment [8], in experiment [9], in [10], in experiment [11] and in [12] was inactive. In addition, the result in [13], in experiment [14] and in experiment [15] was inactive.

Take `C1=CCCC=CCCC=CCC1`: the outcome in [1], in experiment [2], in [3], in experiment [4], in [5] and in experiment [6] was inactive. The result in [7], in [8], in experiment [9], in experiment [10], in experiment [11] and in [12] was inactive. Moreover, the result in experiment [13], in experiment [14] and in experiment [15] was inactive.

Turning to `Nc1cccc(N)c1`, the outcome in experiment [1], in [2], in experiment [3], in experiment [4], in experiment [5] and in [6] was inactive. The outcome in experiment [7], in experiment [8], in experiment [9], in experiment [10], in experiment [11] and in experiment [12] was inactive. The outcome in [13], in experiment [14] and in experiment [15] was inactive.

Turning to `Cn1cnc([N+](=O)[O-])c1Sc1ncnc2nc[nH]c12`, the outcome in experiment [1], in experiment [2], in experiment [3], in experiment [4], in experiment [6] and in experiment [7] was inactive. Further, the outcome in experiment [8], in [9], in experiment [11], in experiment [12] and in experiment [15] was inactive. The AC50 was 20.3 µM (active) and 5.64 µM (active) in experiment [2]; 19.2 µM (active) and 15.7 µM (active) in experiment [4]; 25.3 µM (active) and 6.4 µM (active) and 13.7 µM (active) in experiment [5]; 12.1 µM (active) in experiment [6]; 13.3 µM (active) and 8.21 µM (active) in experiment [7]; 19.9 µM (active) and 12.6 µM (active) in experiment [9]. In addition, the AC50 was 6.91 µM (active) and 12.6 µM (active) and 16.9 µM (active) in experiment [10]; 13.7 µM (active) in experiment [12]; 12.9 µM (active) and 12.6 µM (active) and 9.23 µM (active) in experiment [13]; 17.3 µM (active) and 7.53 µM (active) and 7.26 µM (active) in experiment [14].
